Screening data (PubChem)
This is one part of a sample in which hits are shown more often than they occur.
Dicer processing – inhibitors of Dicer pre-microRNA processing, primary screen, biochemical, cat-ELCCA, chemiluminescence. Endoribonuclease Dicer (Homo sapiens), Q9UPY3. cat-ELCCA pre-miR-21 Dicer processing; hits give high values. z-score at 25 µM. actives 6% (n = 47,000); in the data active = z-score above about 3, passing the limit was not always enough;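 also: plate controls were vehicle for no effect and no enzyme for full effect; higher signal means more uncleaved substrate so more Dicer inhibition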
Target sequence (Q9UPY3 whole entry, looked up): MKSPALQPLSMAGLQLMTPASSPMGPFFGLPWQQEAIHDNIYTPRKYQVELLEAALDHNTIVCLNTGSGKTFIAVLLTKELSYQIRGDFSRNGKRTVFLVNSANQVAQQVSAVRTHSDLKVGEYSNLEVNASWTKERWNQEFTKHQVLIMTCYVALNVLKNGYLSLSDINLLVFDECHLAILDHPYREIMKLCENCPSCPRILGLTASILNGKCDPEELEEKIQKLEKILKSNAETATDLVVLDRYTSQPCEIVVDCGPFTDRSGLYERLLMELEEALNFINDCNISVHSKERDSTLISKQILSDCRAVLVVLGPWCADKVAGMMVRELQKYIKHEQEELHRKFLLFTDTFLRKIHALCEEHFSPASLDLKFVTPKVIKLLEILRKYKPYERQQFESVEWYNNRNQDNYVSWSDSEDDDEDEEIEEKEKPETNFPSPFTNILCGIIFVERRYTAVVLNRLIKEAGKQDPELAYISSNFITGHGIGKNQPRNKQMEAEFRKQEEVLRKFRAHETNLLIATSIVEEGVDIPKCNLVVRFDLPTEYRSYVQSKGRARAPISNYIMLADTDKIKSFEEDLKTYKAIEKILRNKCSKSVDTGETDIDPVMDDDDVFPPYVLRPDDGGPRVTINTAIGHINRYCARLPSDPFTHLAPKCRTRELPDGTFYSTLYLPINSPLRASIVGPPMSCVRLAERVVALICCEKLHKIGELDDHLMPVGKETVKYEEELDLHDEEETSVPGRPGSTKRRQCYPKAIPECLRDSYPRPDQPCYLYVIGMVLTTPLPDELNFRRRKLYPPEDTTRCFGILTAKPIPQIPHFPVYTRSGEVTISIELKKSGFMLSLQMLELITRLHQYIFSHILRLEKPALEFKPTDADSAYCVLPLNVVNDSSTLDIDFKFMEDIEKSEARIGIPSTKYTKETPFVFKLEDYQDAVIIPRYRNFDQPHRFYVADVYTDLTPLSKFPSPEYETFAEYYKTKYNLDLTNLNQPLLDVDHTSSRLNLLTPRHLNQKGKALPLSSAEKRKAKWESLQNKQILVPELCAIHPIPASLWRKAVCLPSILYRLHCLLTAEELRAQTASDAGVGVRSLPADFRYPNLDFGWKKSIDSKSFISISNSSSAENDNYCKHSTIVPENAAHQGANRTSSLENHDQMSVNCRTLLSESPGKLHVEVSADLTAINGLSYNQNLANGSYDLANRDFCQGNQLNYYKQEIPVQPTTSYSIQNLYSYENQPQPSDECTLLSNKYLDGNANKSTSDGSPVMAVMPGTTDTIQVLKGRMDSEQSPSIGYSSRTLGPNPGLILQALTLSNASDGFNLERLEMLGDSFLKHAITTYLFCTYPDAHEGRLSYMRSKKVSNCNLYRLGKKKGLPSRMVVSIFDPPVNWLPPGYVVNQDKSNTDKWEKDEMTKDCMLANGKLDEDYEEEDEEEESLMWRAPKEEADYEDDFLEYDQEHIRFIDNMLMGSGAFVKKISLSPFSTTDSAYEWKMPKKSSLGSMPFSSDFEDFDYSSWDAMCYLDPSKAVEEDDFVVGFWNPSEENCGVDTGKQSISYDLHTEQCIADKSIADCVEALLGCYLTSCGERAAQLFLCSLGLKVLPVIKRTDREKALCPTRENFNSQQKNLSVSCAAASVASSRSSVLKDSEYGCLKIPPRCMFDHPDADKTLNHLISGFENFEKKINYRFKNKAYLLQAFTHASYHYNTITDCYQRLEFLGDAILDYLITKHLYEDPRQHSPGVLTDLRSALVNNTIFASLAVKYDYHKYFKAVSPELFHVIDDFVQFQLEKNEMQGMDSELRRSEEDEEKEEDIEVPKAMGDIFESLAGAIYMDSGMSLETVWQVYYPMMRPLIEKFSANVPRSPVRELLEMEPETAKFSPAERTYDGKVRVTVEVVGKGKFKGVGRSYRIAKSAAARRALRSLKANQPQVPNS
* hit, by the source's call.

SMILES	Dicer processing
CCC(C)n1[nH]c(=O)c2c1NC(=O)CSC2c1ccc(OC(C)C)cc1 (stereo not drawn)	-0.71
Cc1ccccc1NC1=NCC(C)(C)S1	-0.96
CC1(C)CSC(Nc2ccccc2F)=N1	0.9
CCNCC(O)c1ccc([N+](=O)[O-])cc1 (stereo not drawn)	0.31
CC(C)C1(C)N=C(c2ncccc2C(=O)O)NC1=O (stereo not drawn)	3.2*
Cc1cc(OC(=O)N(C)C)nc(SCc2c(F)cccc2Cl)n1	0.04
CCCCCCn1c2ccc(C(=O)O)cc2c2cc(C(=O)O)ccc21	0.95
Cc1cccc(NC2=NCC(C)S2)c1 (stereo not drawn)	-0.23
Cc1cc(C(=O)Nc2ccc(C(C)(C)C)cc2)nn1C(C)(C)C	-0.53
CCC(C)n1[nH]c(=O)c2c1NC(=O)CSC2c1ccc(OC)cc1 (stereo not drawn)	-0.44
O=C1C(=Cc2ccco2)C(=O)N(c2ccccc2)C(=S)N1c1ccccc1	3.27*
Fc1ccc(CCNCc2cccnc2)cc1	-3.18
Cc1cc(NC(=O)C(Cl)(Cl)Cl)ccc1Br	1.01
COc1cccc(-n2c(/C=C/c3c[nH]c4ccccc34)nc3ccccc3c2=O)c1	3.44*
CC1(C)CN=C(NCc2ccccn2)S1	4.01*
COCc1cc(OC(=O)N(C)C)nc(-c2cccc(C)c2)n1	0.37
O=[P@]1(N(CCCl)CCCl)NCCCO1	-0.61
COc1ccc(O)c(CN2CCN(Cc3ccc(Br)cc3)CC2)c1	5.12*
C=CCSc1nc2ccccc2c(=O)n1-c1ccc(OC)cc1	-0.02
Clc1ccc(CN2CCN(Cc3ccccc3Cl)CC2)cc1	1.28
CCC1(C(=O)c2ccc(C)cc2)C2c3cc(Br)ccc3OC(=O)C21C(=O)OC (stereo not drawn)	0.29
COc1cccc(-n2c(/C=C/c3ccco3)nc3ccccc3c2=O)c1	0.91
CSc1nc(OC(=O)N(C)C)cc(-c2ccccc2)n1	3.69*
O=C(NC1CN2CCC1CC2)c1cccc(Cl)c1 (stereo not drawn)	-0.41
O=C1CSC(c2ccc3c(c2)OCO3)c2c(n(C3CCCCC3)[nH]c2=O)N1 (stereo not drawn)	-0.81
SMILES	Dicer processing
O=[N+]([O-])/C=C/c1ccc(C(F)(F)F)cc1Cl	-0.06
COc1ccc(/C=C/[N+](=O)[O-])c(OC)c1	-0.45
CN(C)C(=O)Oc1nnc(SCc2ccccc2)n1-c1cccc(Cl)c1	-0.56
CCOC(=O)C1=C(N)Oc2c(c(=O)oc3ccccc23)C1c1ccc(OC)cc1 (stereo not drawn)	3.03*
CCOc1ccc(Br)cc1/C=C(\C)[N+](=O)[O-]	-1.01
CN1[C@H]2C[C@H](OC(=O)[C@H](CO)c3ccccc3)C[C@@H]1[C@@H](O)C2	0.7
CCc1ccc(CNCCc2c[nH]c3ccccc23)cc1	-0.52
O=C(NNS(=O)(=O)c1ccc(C(F)(F)F)cc1)C1(O)CN2CCC1CC2 (stereo not drawn)	0.82
c1ccc(CCNCc2ccc3c(c2)OCO3)cc1	-0.43
O=C(NC1CCCCC1)Oc1cc2oc(=O)sc2cc1Cl	4.08*
CC(=O)N1N=C2C3CCN(CC3)C2C1c1cccc(F)c1 (stereo not drawn)	-0.66
O=C1CN=C(c2ccc(Cl)cc2)c2oc3ccccc3c2N1	0.52
COc1ccc(OC)c(NC2=NCCS2)c1	3.1*
COc1ccc2c(c1)c(C(=O)O)c(C)n2C	0.29
O=C(CNc1ccc(-c2ccccc2)cc1)Nc1ccc(Cl)cc1C(=O)c1ccccc1Cl	-0.56
